Data published in PubChem BioAssay AID602442 (National Center for Advancing Translational Sciences (NCATS), 2012).
Calls of active or inactive are those of the source. No rule for the calls is given here.

Target: Thyrotropin receptor (Homo sapiens) (UniProt P16473)
Assay: qHTS for antagonists of the Thyroid Stimulation Hormone Receptor: Hit Validation for Inverse Agonism
Conditions: active compounds read high
Description: The thyroid-stimulating hormone receptor (TSHR) is a member of the 7 trans-membrane-spanning receptor (7TMR) family of cell surface receptors. TSHR-mediated hyperthyroidism is important in thyroid pathology. The development of small molecule antagonists of TSHR may lead to therapeutic approaches for TSHR-mediated hyperthyroidism caused by constitutively activating mutations or stimulating auto-antibodies associated with Graves' disease. Graves' disease is the leading cause of hyperthyroidism and is caused by autoantibodies that stimulate TSHR (TsAbs) causing thyroid growth and unregulated overproduction of thyroid hormones and existing treatments have liabilities (agranulocytosis). In addition, TSHRs are known to be expressed in multiple extrathyroidal tissues including bone, brain, kidney, testis, fat and cells of the immune system but the role of the TSHR in these tissues is not clear. Therefore, TSHR antagonists/inverse agonists could be used as probes of extrathyroidal TSHR function. Finally, TSHR inverse agonists, which are a subclass of antagonists that inhibit agonist-independent (or basal or constitutive) TSHR signaling, could be used to inhibit TSH-independent signaling in patients with recurrent or metastatic thyroid cancer who are receiving thyroid hormone to suppress TSH. […]

Chain of Thyrotropin receptor (Homo sapiens) (P16473 whole entry, looked up): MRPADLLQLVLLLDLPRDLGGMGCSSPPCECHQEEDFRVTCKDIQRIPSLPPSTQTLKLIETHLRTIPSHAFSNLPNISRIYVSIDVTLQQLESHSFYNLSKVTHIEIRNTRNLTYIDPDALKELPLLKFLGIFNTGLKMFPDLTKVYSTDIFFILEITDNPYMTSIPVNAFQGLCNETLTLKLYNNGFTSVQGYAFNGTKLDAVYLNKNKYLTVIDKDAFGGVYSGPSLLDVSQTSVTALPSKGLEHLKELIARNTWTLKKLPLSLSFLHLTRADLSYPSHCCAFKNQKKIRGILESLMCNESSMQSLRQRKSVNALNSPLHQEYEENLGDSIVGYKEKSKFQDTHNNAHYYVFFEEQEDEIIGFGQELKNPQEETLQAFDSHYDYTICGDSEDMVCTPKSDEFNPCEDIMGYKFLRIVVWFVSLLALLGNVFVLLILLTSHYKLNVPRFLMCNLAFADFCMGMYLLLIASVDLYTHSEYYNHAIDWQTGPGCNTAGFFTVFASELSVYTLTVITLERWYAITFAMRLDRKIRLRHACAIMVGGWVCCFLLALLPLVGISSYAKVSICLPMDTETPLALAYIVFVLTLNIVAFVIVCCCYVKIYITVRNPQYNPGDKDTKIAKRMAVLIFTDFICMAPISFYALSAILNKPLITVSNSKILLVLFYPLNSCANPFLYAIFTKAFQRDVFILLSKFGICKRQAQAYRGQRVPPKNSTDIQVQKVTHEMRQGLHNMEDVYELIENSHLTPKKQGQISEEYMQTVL

Compound	max inhibition
COC(=O)C1=C(c2ccc(-c3ccccc3)c(F)c2)C[C@@H]2CC[C@H]1N2C(=O)NCCOc1ccccc1	75% (active)
